Rows were chosen to be rich in hits. Some 27% of all compounds tested hit in one or more screens of this group.
sEH inh: blocks human soluble epoxide hydrolase activity. inhibition, % at 2 µM. AID 707. recombinant human sEH enzymatic activity assay. hit rate 0.34% among 91,000. P34913; in the data active = inhibition above about 80%
CYP2C9 activ: activators of human CYP2C9; recombinant CYP2C9, luciferin-H conversion, luminescence; stronger effect = higher value; factor 1 = untreated enzyme, 0 = blocked; hit rate 1.4% among 96,000; activation factor at 5 µM; P11712; AID 1024;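 active = activation factor of 2 or more for CYP2C9 at a 5 µM dose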
Target sequence (P11712 whole entry, looked up): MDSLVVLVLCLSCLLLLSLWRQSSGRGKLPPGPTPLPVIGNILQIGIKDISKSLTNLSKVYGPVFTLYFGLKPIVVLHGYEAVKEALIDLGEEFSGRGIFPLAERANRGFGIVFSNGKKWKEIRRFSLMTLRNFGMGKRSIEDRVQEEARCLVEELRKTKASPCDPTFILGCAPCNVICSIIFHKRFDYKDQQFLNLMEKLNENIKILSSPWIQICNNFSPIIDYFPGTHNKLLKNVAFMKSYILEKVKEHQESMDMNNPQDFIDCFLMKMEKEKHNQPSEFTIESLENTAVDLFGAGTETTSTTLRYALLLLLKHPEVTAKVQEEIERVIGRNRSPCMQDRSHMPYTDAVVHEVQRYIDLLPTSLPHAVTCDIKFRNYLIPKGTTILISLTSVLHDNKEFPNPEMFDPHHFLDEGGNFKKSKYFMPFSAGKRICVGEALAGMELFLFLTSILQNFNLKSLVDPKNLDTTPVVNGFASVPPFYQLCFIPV
CYP2C9 inhib: blocks human cytochrome P450 2C9; hit rate 20% among 96,000; AID 777; CYP2C9 Supersomes, luciferin-H conversion, luminescence; inhibition, % at 5 µM; P11712;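 active = blocking of liver enzyme CYP2C9 beyond about 50% at 5 µM, limit read from the data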
CYP2C19 act: cytochrome P450 2C19 (human) activation; recombinant CYP2C19, luciferin-H EGE luminescence; stronger effect = higher value; 0 = fully inhibited enzyme, 1 = untreated enzyme; P33261; activation factor at 5 µM; 96,000 tested, under 10 active;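 active = activation factor of at least 2 at 5 µM in the primary screen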
CYP2C19 inhib: blocks human cytochrome P450 2C19; CYP2C19 Supersomes, luciferin-H EGE luminescence, 30 min; hit rate 21% among 96,000; inhibition, % at 5 µM; P33261;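 active = CYP2C19 inhibition above a set limit at 5 µM in the primary screen, cut at about 50% in these data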
sEH activator: increases human soluble epoxide hydrolase activity. AID 717. P34913. activation, % at 2 µM. hit rate 0.04% among 91,000. purified human sEH enzymatic activity, activator screen; in the data active = activation above about 37%
Hits are given with their value; n = inactive; x = not tested or not shown.

SMILES | sEH inh | CYP2C9 activ | CYP2C9 inhib | CYP2C19 act | CYP2C19 inhib | sEH activator
CCOC(=O)c1c(C)[nH]c(C(=O)C(Cc2ccccc2)N(C)C)c1C (stereo not given) | n | n | 84 | n | n | n
CC(=O)N1CCC2(CC1)CC(=O)c1cc(OCC(=O)N3CCN(C)CC3)ccc1O2 | n | n | n | n | n | n
COCc1c(CN)cnc(C)c1N | n | n | n | n | n | n
Cc1cccc(-n2c(CN3C(=O)c4ccccc4C3=O)nc3ccccc3c2=O)n1 | n | x | x | x | x | n
Clc1cccc(Cl)c1CN1CCN(c2ccccc2)CC1 | n | n | n | n | 95 | n
Fc1ccc2c(c1)nnn2C1CCN(Cc2c(Cl)cccc2Cl)CC1 | n | x | x | x | x | n
Cn1c(=O)cc(OCC(=O)N2CCN(Cc3ccc4c(c3)OCO4)CC2)c2ccccc21 | n | n | 72 | n | 55 | n
FC(F)(F)c1ccc2c(c1)nnn2C1CCN(Cc2nnnn2Cc2ccccc2)CC1 | x | n | 93 | n | n | x
Clc1cnc(Oc2ccc(Oc3ncc(Cl)cc3Cl)cc2)c(Cl)c1 | n | n | n | n | n | n
Cc1nc2cc(C(F)(F)F)ccc2n1C1CCN(Cc2nnnn2CCc2ccccc2)CC1 | n | x | x | x | x | n
Nc1ccc(N2CCN(Cc3ccccc3Cl)CC2)c(Cl)c1 | n | n | 86 | n | 97 | n
CCCCCCn1c(O)c(C=NCCCn2ccnc2)c(=O)[nH]c1=O | n | n | 93 | n | n | n
Clc1cccc(Cl)c1C1N2CCCN12 (stereo not given) | n | n | n | n | n | n
CC(C)C(=O)c1cn(Cc2ccccc2C#N)c2ccccc12 | n | n | n | n | 60 | n
CCOCCCNC(=O)CN1C2CCC1CC(O)(c1ccc(OC)cc1)C2 (stereo not given) | n | n | n | n | n | n
O=c1c2ccccc2[nH]c(=S)n1-c1ccc2c(c1)OCO2 | n | n | 83 | n | 97 | n
Fc1ccc(CCNCc2cccc(Cl)c2)cc1 | n | n | n | n | 92 | n
O=C(c1cccn2c(=O)c3cc(Br)ccc3nc12)N1CCC2(CC1)OCCO2 | n | n | 55 | n | n | n
Cc1ccc(Cn2nnnc2CN2CCC(n3nnc4cc(C)ccc43)CC2)cc1 | x | n | 96 | n | 91 | x
CCC(C)C12CN3CCN(CC(C)(C3)C1=O)C2 (stereo not given) | n | n | 77 | n | 76 | n
Cc1ccc(Cn2nnnc2CN2CCC(n3nnc4cc(C(F)(F)F)ccc43)CC2)cc1 | n | n | 73 | n | n | n
COc1ccc(CCNCc2ccc(F)cc2)cc1OC | n | n | n | n | 52 | n
CCC(=NC1CC1)c1c(O)n(C2CCCCC2)c(=O)[nH]c1=O | n | n | n | n | 99 | n
Cn1cccc1CNCCc1ccccc1 | n | n | n | n | n | n
Cc1nc2cc(F)ccc2n1C1CCN(Cc2nnnn2CCc2ccccc2)CC1 | x | n | 62 | n | 62 | x
SMILES | sEH inh | CYP2C9 activ | CYP2C9 inhib | CYP2C19 act | CYP2C19 inhib | sEH activator
Clc1ccccc1CN1CCN(c2ccccc2)CC1 | n | n | n | n | 99 | n
OC(Cc1ccccc1)(c1ccccc1)C1CN2CCC1CC2 (stereo not given) | n | n | n | n | n | n
C=CCn1c(O)c(C(CC)=NC2CC2)c(=O)[nH]c1=O | x | n | n | n | n | x
COC(=O)c1c(C)[nH]c(C(=O)C(Cc2ccccc2)N(C)C)c1C (stereo not given) | n | n | 92 | n | 92 | n
COc1ccc(CCNCc2ccc(SC)cc2)cc1 | n | n | n | n | 81 | n
Fc1ccc2c(c1)nnn2C1CCN(Cc2nnnn2C2CCCCC2)CC1 | n | n | 75 | n | 67 | n
Cc1cccnc1NC1=NCC(C)S1 (stereo not given) | n | n | n | n | n | n
Cn1c(=O)cc(OCC(=O)N2CCN(C3CCCCC3)CC2)c2ccccc21 | n | n | n | n | n | n
CCOC(=O)c1c(NC(=O)C(c2ccccc2)c2ccccc2)sc2c1C1CCN2CC1 | n | n | 63 | n | n | n
CCN(CC)CCN=C(C)c1c(O)n(-c2ccccc2OC)c(=O)[nH]c1=O | n | n | n | n | n | n
COc1ccccc1N1CCN(Cc2ccccc2Cl)CC1 | n | n | n | n | n | n
N[C@@H](Cc1c[nH]c2ccccc12)c1nnc(SCc2ccc(Cl)cc2)o1 | n | n | n | n | 66 | n
CCCCN1C(=O)C(C2c3ccccc3C(=O)N2Cc2ccccc2)C(=O)NC1=S (stereo not given) | n | n | 54 | n | n | n
